From PubChem
GLS inhibitor: inhibitors of human glutaminase (GLS); O94925; GLS enzymatic activity, qHTS titration; Potency, µM (top dose mostly 45.5 µM), inactives show top-dose activity change, negative = inhibition, most hits filed as inhibitors; 410,000 tested, 0.21% active; AID 624170; also: % is scaled to controls: 0 for no effect and ±100 for the full control effect
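hKGA in 45 mM KH2PO4 (pH 8.2), 0.02% Tween-20 with compound, then 1mM L-Glutamine (stock as added) plus glutamate oxidase/HRP/Amplex red coupling mix. Fluorescence read initially and after 30 min at RT; signal change reflects glutamate formation.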
BAZ2B block: blocks human BAZ2B; AlphaScreen BAZ2B-H3K14Ac peptide displacement; 360,000 tested, 4.4% active; Potency, µM (series often up to 114 µM), without a hit: at the highest dose activity change, negative = inhibition, hits mostly inhibitors; AID 504333; also: % is scaled to controls: 0 for no effect and ±100 for the full control effect; nearly all actives have a fitted effect of over 60% in size
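AlphaScreen displacement of biotin-H3(5-23)K14Ac peptide (50 nM final) from BAZ2B (50 nM final) in PBS pH 7.4, 0.01% Tween-20; complex preformed 30 min RT, then compounds (top 110 uM) 30 min RT, beads 20 min dark.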
HP1b chromo inh: inhibitors of HP1-beta chromodomain binding to methylated histone tails; AID 540317; AlphaScreen HP1-beta / biotin-H3K9me3 peptide binding; P83916; 390,000 tested, 0.56% active; Potency, µM (series often up to 114 µM), inactives show top-dose activity change, negative = inhibition, hits mostly inhibitors; also: nearly all actives have a fitted effect of over 70% in size
Target sequence (P83916 whole entry, looked up): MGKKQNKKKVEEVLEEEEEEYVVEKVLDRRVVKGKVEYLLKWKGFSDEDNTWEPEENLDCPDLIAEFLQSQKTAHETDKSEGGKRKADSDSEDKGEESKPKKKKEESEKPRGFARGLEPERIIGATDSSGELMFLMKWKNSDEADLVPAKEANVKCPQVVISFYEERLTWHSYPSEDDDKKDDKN
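HP1-beta protein (50 nM final) preincubated 30 min at room temperature with biotinylated H3(1-18)K9me3 peptide (50 nM) in PBS pH 7.4, 0.01% Tween-20, then compound added for 30 min. AlphaScreen streptavidin donor/nickel chelate acceptor beads (10 ug/mL final), 30 min dark, luminescence read.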
JMJD2A Tudor: inhibitors of human JMJD2A Tudor domain; O75164; AlphaScreen JMJD2A-Tudor / H3K4me3 peptide binding; Potency, µM (top dose mostly 114 µM), without a hit: top-dose activity change, negative = inhibition, most hits filed as inhibitors; 390,000 tested, 4.4% active; also: % is scaled to controls: 0 for no effect and ±100 for the full control effect; nearly all actives have a fitted effect of over 50% in size
G9a block: blocks human histone lysine methyltransferase G9a; Q96KQ7; G9a H3K9 monomethylation, AlphaScreen, 2 h; Potency, µM (top dose mostly 102 µM), without a hit: top-dose activity, negative = inhibition, hits mostly inhibitors; 350,000 tested, 8.8% active; AID 504332; also: % is scaled to controls: 0 for no effect and ±100 for the full control effect; nearly all actives have a fitted effect of over 75% in size
Target sequence (Q96KQ7 913-1193 limits assumed): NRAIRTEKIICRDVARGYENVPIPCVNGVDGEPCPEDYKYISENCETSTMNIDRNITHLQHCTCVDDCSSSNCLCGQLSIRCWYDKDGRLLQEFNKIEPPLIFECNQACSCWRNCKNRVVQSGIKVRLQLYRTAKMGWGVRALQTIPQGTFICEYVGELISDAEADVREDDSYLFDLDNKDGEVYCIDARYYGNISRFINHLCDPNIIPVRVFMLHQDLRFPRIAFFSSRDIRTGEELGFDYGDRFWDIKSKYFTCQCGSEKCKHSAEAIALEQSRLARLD
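Compounds were preincubated with 20 nM G9a for 15 min, after which biotinylated H3K9 peptide (500 nM) and SAM (20 uM) started a 2 h room-temperature reaction. Monomethylated product was quantified by antibody-based AlphaScreen chemiluminescence.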
The depositor's hits bear a star; [ ] = remark or other dose. Only some compounds are listed: those with a hit (about 10% of all), similar ones and a draw of the others. Calls follow the shape of the dose curve; as a rule, active = well fitted curve in the direction sought with a large enough effect; inconclusive = small, poorly fitted or top-dose-only effect, or another doubt; inactive = no such curve, though single readings can be large; an effect the other way counts as inactive or inconclusive. Potency is read from the fitted curve at half-maximal effect.

For Cc1nnc(N2C(=O)C(=O)/C(=C(/O)c3ccc4c(c3)OCCO4)C2c2cccc([N+](=O)[O-])c2)s1 (configuration not stated) the results were GLS inhibitor 14%.
Screening OCC1OC(Oc2cccc3ccccc23)C(O)C(O)C1O (configuration not stated) returned GLS inhibitor -1%, BAZ2B block 7%, HP1b chromo inh 24%, JMJD2A Tudor 11% and G9a block 13%.
Cc1cc(=O)[nH]c(/N=C(\N)Nc2cccc3ccccc23)n1 was read as GLS inhibitor 13%, BAZ2B block 56µM*, HP1b chromo inh 15%, JMJD2A Tudor inconclusive and G9a block 79µM*.
COc1ccc(Cn2c(CO)cnc2SCc2ccc(F)cc2)cc1 was read as GLS inhibitor 0%, BAZ2B block inconclusive, HP1b chromo inh 2%[57 µM], JMJD2A Tudor -31% and G9a block -37%[59 µM].
CC(=O)Nc1ccccc1OCc1cc(=O)n2c(C)csc2n1 was read as GLS inhibitor -6%, BAZ2B block -3%, HP1b chromo inh 45%, JMJD2A Tudor -4% and G9a block 3%[59 µM].
Nc1ccc(O)cc1C(=O)OCC(=O)c1ccc(C2CCCCC2)cc1 was read as GLS inhibitor -9%, BAZ2B block 40µM*, HP1b chromo inh inconclusive, JMJD2A Tudor inconclusive and G9a block 45µM*.
`Cc1cc(OCCN2CCC(Cc3ccccc3)CC2)ccc1[N+](=O)[O-]` gave GLS inhibitor -13%, BAZ2B block inconclusive, HP1b chromo inh inconclusive, JMJD2A Tudor inconclusive and G9a block 40µM*.
`C[C@H](NC(=O)[C@@H]1Cc2ccccc2CN1)C(=O)Nc1ccc2c(c1)OCCO2` gave GLS inhibitor -4%, BAZ2B block -9%, HP1b chromo inh 21%, JMJD2A Tudor -16% and G9a block 16%[0.0925 µM].
For CC(c1ccccc1)n1c(-c2ccccc2F)n[nH]c1=S (configuration not stated) the results were GLS inhibitor -15%, BAZ2B block -2%, HP1b chromo inh 20% and JMJD2A Tudor 22µM*.
`C=CC(=O)Nc1ccc(N(C)c2ccnc(Nc3ccc(N4CCN(C)CC4)cc3)n2)cc1` gave GLS inhibitor 43%, HP1b chromo inh inconclusive and JMJD2A Tudor 35µM*.
For CCOC(=O)c1oc2nc(C)c3c(c2c1N)CC(C)(C)OC3 the results were GLS inhibitor inconclusive, BAZ2B block -26%, HP1b chromo inh inconclusive, JMJD2A Tudor 16µM* and G9a block inconclusive.
`CC(=O)N1CCCc2cc(S(=O)(=O)N(C)CC(=O)Nc3cccc(C)c3C)ccc21` gave GLS inhibitor 1%, BAZ2B block 2%, HP1b chromo inh 9%[57 µM], JMJD2A Tudor -2% and G9a block 3%[59 µM].
Screening COc1ccc(CCC(=O)NCc2ccc3c(c2)CCN3C(=O)c2ccc(Cl)cc2)cc1 returned GLS inhibitor -12%, BAZ2B block 0%, HP1b chromo inh 11%, JMJD2A Tudor -15% and G9a block 12%[59 µM].
For CCN(CC)c1ccc(NC(=O)c2ccc3c(c2)c(C)c(C)n3C)cc1 the results were GLS inhibitor -7%, BAZ2B block 11µM*, HP1b chromo inh 35µM*, JMJD2A Tudor 18µM* and G9a block 3.2µM*.
`CC(OC(=O)c1cccnc1SCc1cc(=O)n2ccccc2n1)c1ccccn1` (configuration not stated) gave GLS inhibitor 3%, BAZ2B block -33%, HP1b chromo inh 19%, JMJD2A Tudor -4% and G9a block 50µM*.
For CC(=O)C1=C(c2ccc(Cl)c(Cl)c2)N(C(C)=O)n2cnnc2S1 the results were GLS inhibitor inconclusive, BAZ2B block 12%, HP1b chromo inh 107%, JMJD2A Tudor 10% and G9a block 0%[59 µM].
